CapD inh – CapD enzyme inhibition; purified CapD enzyme, fluorescence intensity read-out; hits give low values; z-score (no concentration beside the values); 0.23% of 140,000 active; in the data active = z-score mostly below about -2.9, no sharp cut-off; inactive = mostly above about -1.9
* = called active by the depositor; ! = not active in a repeat. Many of the other results were omitted from the sample, so hits are more common in it than they were.

SMILES	CapD inh
COc1ccc(C(=O)ON2C(=O)CCC2=O)cc1	-1.1
O=C1CCCC2=C1C(c1cccs1)Nc1ccccc1N2 (stereo not drawn)	-3.5*
CCCC1CC(C)(C(=O)C[n+]2cccc(C(N)=O)c2)OC1=O (stereo not drawn)	0.055
CCOC(=O)c1c(NC(C)=O)nc(SC)n1Cc1ccco1	-11*
CC1CCc2oc3ccc(NS(=O)(=O)c4ccc(C(C)(C)C)cc4)cc3c2C1 (stereo not drawn)	-0.4
CCn1c2ccccc2c2nnc(NCCc3ccccc3)nc21	0.64
O=C1OC/C(=C(/O)c2ccccc2)C1=O	-3.1
O=C(NN1S(=O)(=O)c2ccccc2S1(=O)=O)c1ccc(Br)cc1	0.28
COCCOC(=O)C1=C(C)NC(C)=C(C(=O)OCCOC)C1c1ccc(-c2cccc(Br)c2)o1	7.7
O=C(Cc1cccc2ccccc12)OCC(=O)c1ccc(Br)cc1	-0.28
Cc1nc2ccccc2n1CC(=O)N(c1ccccc1)C(C)C	0.57
CC1CS/C(=C(/C(=O)O)C(=O)/C=C/c2cccc(O)c2)S1 (stereo not drawn)	-5.4*
NC(=O)c1cccc(C(N)=O)c1F	-0.38
COc1ccccc1NC(=O)/C=C/c1ccccc1	-0.55
O=C(NN1C(=O)/C(=C\c2cccnc2)SC1=S)c1ccccc1	-1.4
COc1ccc(C2C(N3C(=O)c4c(Cl)c(Cl)c(Cl)c(Cl)c4C3=O)C(=O)N2c2ccc(Br)c(C)c2)cc1Br (stereo not drawn)	0.015
COc1ccc(N2C(=O)C(O)=CC2(OC)c2ccccc2)cc1 (stereo not drawn)	-4.5*
N#CC1=C(N)NC(=S)C(C(N)=O)C1c1ccccc1 (stereo not drawn)	-4.5*
CC(=O)N(C(C)=O)S(=O)(=O)c1ccc(N=NN(C)C)cc1	-5.1*
OCCN1CCN(C(c2ccccc2)c2ccc3cccnc3c2O)CC1 (stereo not drawn)	-5.2*
Cc1ccc(C)n1-c1cccc(C(=O)O)c1	-8.6*
Cn1c(=O)c2c(-c3ccc(Cl)cc3)n(C3CCCCC3)cc2n(C)c1=O	26
OC(CNCc1ccc(Cl)cc1)(c1ccc(F)cc1)c1ccc(F)cc1	-0.55
N#CC1=C(SCC(N)=O)NC(=O)CC1c1ccccc1 (stereo not drawn)	0.1
Cc1cc(C(F)(F)F)c2c(n1)sc1c(O)cc(=O)[nH]c12	5.8
SMILES	CapD inh
CCc1nnc(NC(=O)C(C)c2c(C)n[nH]c2C)s1 (stereo not drawn)	0.28
O=C1CC(c2nc3ccccc3[nH]2)CN1c1ccccc1 (stereo not drawn)	-0.45
O=C1CCCc2nc(N3CCCCC3)sc21	-4.3*
CN1/C(=C/C(=O)c2ccco2)Sc2ccccc21	-2
O=C(NN1S(=O)(=O)c2ccccc2S1(=O)=O)c1ccco1	-5.7*
CC(=S)/C=C1\Sc2ccccc2N1C	-5.3*
O=C1NC(=O)N(c2ccccc2)C(=O)/C1=C/C=C/c1ccco1	-1.1
CC1(C)OC(=O)C1C(=O)O (stereo not drawn)	-0.52
Cc1c(C(=O)N2CCC(C#N)CC2)sc2ncnc(N3CCN(c4ccccc4F)CC3)c12	-0.18
O=c1ccc2cc(S(=O)(=O)NCc3ccccc3)ccc2o1	0.075
CCN(CC)Cc1c(O)ccc2c(=O)c(-c3ccc(OC)c(OC)c3)c(C(F)(F)F)oc12	-0.02
CCOC(=O)c1c(C)oc2c1c1c(c3ccccc32)OCN(CCc2ccccc2)C1	-0.12
C=CCNC(=S)Nc1ccc(-c2nnc3n2CCCCC3)cc1	-0.04
N#CC1=C(c2ccc(Cl)cc2)COC1=O	2.9
CCOc1c(Br)cc(/C=C2\C(=O)NC(=O)N(c3ccc(OC)cc3)C2=O)cc1OC	0.17
CCCN(CCC)C(=O)Cn1c(=O)n(CCC(=O)NCCc2ccccc2)c(=O)c2ccccc21	0.53
O=C(O)c1ccc(-n2c(-c3ccccc3)cc3c2CCCC3)cc1	-0.13
CN(C)c1ccc(C(O)c2cccs2)cc1 (stereo not drawn)	-0.33
Cc1cc(C)cc(NC(=O)C(Cc2c[nH]c3ccccc23)NC(=O)Oc2ccccc2)c1 (stereo not drawn)	-0.4
O=C1/C(=C/c2ccccc2)SC(=Nc2ccc(O)cc2)N1c1ccc(O)cc1	-0.27
COc1ccccc1C(=O)OCC(=O)NCc1ccccc1	0.26
O=c1oc(-c2ccccc2F)nc2scc(-c3cccs3)c12	0.55
CNc1ccccc1C(N)=O	75
Cc1c(-c2csc(CS(=O)(=O)C(C)(C)C)n2)sc2ccccc12	-0.9
COc1ccc(N(C(=O)C(C)C)S(=O)(=O)c2cccs2)cc1	-7*
SMILES	CapD inh
O=C(Nc1ccccc1C(F)(F)F)c1cccn(OCc2ccccc2)c1=O	0.41
COC(=O)C1=CN(N(C(C)=O)C(C)=O)C(=O)CC1	-9.2*
O=C(Cn1cccc1C(=O)c1ccccc1)NCCCN1CCN(C2CCCCC2)CC1	-0.39
N=C1S/C(=C/c2ccc(-c3ccccc3[N+](=O)[O-])o2)C(=O)N1c1nonc1N	-1.5
CN1/C(=C/C(=O)CSC2CCCC2)C(C)(C)c2ccccc21	6.5
CCOC(=O)c1nc2ccccc2n(C(C)=O)c1=O	-6.6*
COc1ccc(C(=O)CSc2nnc(-c3ccco3)c(-c3ccco3)n2)cc1	0.2
CSC(=CC(=O)c1ccc(F)cc1)SC	-2.9
CCOC(=O)c1c(C)cc(C)[nH]c1=O	17
COc1cc(/C=C2\SC(=S)N(C(C(=O)O)C(C)C)C2=O)cc(OC)c1O (stereo not drawn)	-0.36
CC(=O)Oc1ccc(-c2ccc(C(=O)O)cc2)cc1	-3.2
FC(F)(F)c1nnc2sc(-c3cnccn3)nn12	0.045
CCOC(=O)C1=C(C)N=c2s/c(=C\c3ccc(OC(C)=O)cc3OC(C)=O)c(=O)n2C1c1cccc([N+](=O)[O-])c1 (stereo not drawn)	-0.41
CCOC(CNC(=O)Nc1ccccc1OC)(OCC)c1ccccn1	0.08
COC(=O)c1c(C)oc2ccc(N(C(=O)C3CCCCC3)S(=O)(=O)c3cc(C)c(C)cc3C)cc12	0.78
O=C(Nc1ccccc1C(=O)N/N=C/c1cc(Br)ccc1O)c1cccs1	-0.13
Fc1ccc(C(NCCc2ccccc2)c2nnc(-c3ccccc3)o2)cc1 (stereo not drawn)	-0.37
Cc1ccc(N2CC(N)=C(n3cc[n+](C)c3)C2=O)cc1	0.18
Cc1cc(C(=O)OCC(=O)C(C)(C)C)c(C)o1	0.27
CC1C/C(=C/c2ccco2)C(C)N(C)C1 (stereo not drawn)	-5.2*
CCOC(=O)c1cc2cccc(NS(=O)(=O)c3ccc(S(C)(=O)=O)cc3)c2[nH]1	-0.79
COc1cccc(OCCNC(=O)c2cccc3ccccc23)c1	-0.33
N#CC(C(=O)c1ccco1)=C1SCCCS1	-2
CC(=O)Nc1ccc(NC(=O)c2ccco2)cc1	0.43
Cc1cc(C)nc(N2CCN(C(=O)C(c3ccccc3)c3ccccc3)CC2)n1	0.27
SMILES	CapD inh
CC(=O)Nc1ccc(N/C(C)=C/C(=O)c2cccnc2)cc1	-4.1*
CCCn1c(=O)c(C(=O)Nc2nc(CC(=O)OCC)cs2)c(O)c2ccccc21	-0.89
O=C(NC1CCCC1)c1ccc2c(=O)n3nc(Nc4ccccc4)sc3nc2c1	-1.2
CCN(CCN(C)C)C(=O)Cn1ncc2c1-c1ccccc1OC2	0.48
O=C(O)c1c(F)cccc1I	-2.9*
CCN1/C(=C\C(=S)Nc2ccccc2)Sc2ccccc21	-4.4*
Cc1ccc(S(=O)(=O)N(CC(O)CN2CCCCC2)c2cccc3ccccc23)cc1 (stereo not drawn)	1.7
O=C(O)CN1C(=O)/C(=C\c2ccc(-c3ccc([N+](=O)[O-])cc3Cl)o2)SC1=S	-0.11
Cc1cc(S(=O)(=O)Oc2ccc(Oc3ccccc3)cc2)c(Cl)cc1Cl	-0.4
N#Cc1ccc(CSc2nc3ncccc3c(=O)n2Cc2ccccc2)cc1	-6.5*
O=C(Nc1ccc(-c2noc(-c3cccs3)n2)cc1)c1ccc(Br)o1	-0.27
O=C(NCc1ccc2c(c1)OCO2)C(F)(F)F	-0.35
O=C(Nc1ccccc1)Nc1nc(-c2ccco2)cn1/N=C/c1ccccc1	-0.34
N#Cc1cccc(COc2ccc(Cl)cc2)c1	0.13
O=C(Nc1cc(C(F)(F)F)cc(C(F)(F)F)c1)C(=S)N1CCCCC1	0.12
COc1ccc(Nc2nc3nonc3nc2Nc2ccc(OC)cc2)cc1	-0.88
O=C(Nc1ccc(Br)cn1)c1sc2ccccc2c1Cl	-0.44
Nc1c(C(=O)Nc2ccccc2)sc2nc3c(c(-c4ccco4)c12)CCCCC3	0.34
COc1ccc(C2C(C(=O)N3CCCCC3)=C(C)NC3=C2C(=O)CCC3)cc1O (stereo not drawn)	-0.09
